Whole data set: some 39,000 sequences, median “fluorescence intensity (a.u.)” near 4,300, cut for the highest 2% near 39,000. This excerpt belongs to a sample that is enriched for the highest values.

The record followed here is PMC7819943, “Rice protein-binding microarrays: a tool to detect cis-acting elements near promoter regions in rice”.

The target of this test is T1, OsSMF1 (Oryza sativa, UniProt Q6ZLB0 1-436).
T1 sequence: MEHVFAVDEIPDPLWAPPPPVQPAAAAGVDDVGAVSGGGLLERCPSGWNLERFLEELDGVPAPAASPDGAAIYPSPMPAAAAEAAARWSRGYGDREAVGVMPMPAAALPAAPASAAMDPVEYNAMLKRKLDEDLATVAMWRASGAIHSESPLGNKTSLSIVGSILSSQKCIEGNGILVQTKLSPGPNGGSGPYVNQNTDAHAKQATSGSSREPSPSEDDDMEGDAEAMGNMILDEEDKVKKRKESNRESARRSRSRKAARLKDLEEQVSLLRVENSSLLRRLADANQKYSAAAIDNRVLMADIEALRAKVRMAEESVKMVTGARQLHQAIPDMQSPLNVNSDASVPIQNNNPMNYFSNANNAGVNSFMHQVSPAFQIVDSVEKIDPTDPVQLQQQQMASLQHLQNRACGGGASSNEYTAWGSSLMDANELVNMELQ
Nature of the test: protein-binding microarray (RPBM); PBS, 2% BSA, 51.3 ng/ul salmon testes DNA, 50 uM zinc acetate, 200 nM TF, 25 C, 1 h; high values mean tight binding. Particulars: protein: recombinant; tags: N-terminal polyhistidine and DsRed monomer fusion (pET32a); chain copies: 2; label: CyDye5-dUTP incorporated in the synthesized complementary strand; 3' TTTTT single-stranded linker to array surface; dsDNA, one strand shown. In short, it runs like this: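 Using Ni–NTA, transcription factors fused N-terminally to polyhistidine and DsRed were purified after expression in E. coli BL21-CodonPlus. These were incubated at 200 nM with a blocked, double-stranded custom Agilent array for 1 h at 25 °C in a buffer containing 50 µM zinc acetate, and the array was washed. The binding signal is per-feature fluorescence intensity (arbitrary units) on an Axon 4000B scanner.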
In the case of “AGGAAAGGTTAATTACGTACGTACACGGGAAGGAGTAACCCGGAGTCACCTAGTGCAG”, the binding signal was 3340 fluorescence intensity (a.u.). On to “GCCCAAAGAAAGAAGGAGGTGGACACGTGGGAGATCTGCGCGGAGTCACCTAGTGCAG”, for which the binding signal is 11200 fluorescence intensity (a.u.). For “TGTTCCAACCCGCTCCGTGTGCTGACGTGGCATGACATGGCGGAGTCACCTAGTGCAG” the value was 44900 fluorescence intensity (a.u.); for “TCAGCTGGCATGCATGGCAACATATATATGGCTGGAAGTACGGAGTCACCTAGTGCAG”, 40000 fluorescence intensity (a.u.); for “GGAGGAGGAGGAGGAGGGAGATGGTGGCGAGCTGACTTGGCGGAGTCACCTAGTGCAG”, 4090 fluorescence intensity (a.u.). For “CATTCAACGCTCGCGTGCGTGCAGTGCCGTGTGTGGACCGCGGAGTCACCTAGTGCAG” the value was 54900 fluorescence intensity (a.u.); for “ATGGGGAATCTGGCACCTTTGGCTACTGGTGATTCAGTGTCGGAGTCACCTAGTGCAG”, 3510 fluorescence intensity (a.u.); for “TCGAGCCCCTCTCCCTCCGCGAGCCGTGTGCAGCGGGCGACGGAGTCACCTAGTGCAG”, 3430 fluorescence intensity (a.u.). For “AGTATCTCTTTCACAAAAGCCTACGTCATCTTTAAATTAGCGGAGTCACCTAGTGCAG” the value was 5060 fluorescence intensity (a.u.); for “TCACCTCCACCACCGTTGACGATGACACGCGGTGCGTCGCCGGAGTCACCTAGTGCAG”, 4250 fluorescence intensity (a.u.); for “ATTTGATAAATGGGATGCCACGTGTACACCACGTCAACAGCGGAGTCACCTAGTGCAG”, 31000 fluorescence intensity (a.u.). As to “TCTAAGACTGAACTTTCCTGTATACATATATTTTGAAAAGCGGAGTCACCTAGTGCAG”, the binding signal was 24600 fluorescence intensity (a.u.).

For the sequence “TCCCACTCGATTTGGGAGAAAATACAGGGATTAAACTCTGCGGAGTCACCTAGTGCAG”, the binding signal was 3550 fluorescence intensity (a.u.). For “CGCCGCCGCCGTCGCTGCCGCCGCCGCCGCCGCCTAGGGTCGGAGTCACCTAGTGCAG” the value was 29300 fluorescence intensity (a.u.); for “CTCGAGCCCGCGGATGGCGCCCCATGGCGTGGCGGCGGAGCGGAGTCACCTAGTGCAG”, 3820 fluorescence intensity (a.u.); for “CCCCACCACCTCATCGATCCGCGCCACCACCCAACCCACCCGGAGTCACCTAGTGCAG”, 4250 fluorescence intensity (a.u.). Under “ACAAGTACTACACGCGAATGTATTTCAATAGAAATTTATCCGGAGTCACCTAGTGCAG” stands 35600 fluorescence intensity (a.u.); under “GTGTCATTTCATTCACTGGTCGGCTATATCTGGGCATATGCGGAGTCACCTAGTGCAG”, 53800 fluorescence intensity (a.u.); under “GCCACGGTCTCGTTGTGATGTTGTGATATTAGGTTCACTGCGGAGTCACCTAGTGCAG”, 46600 fluorescence intensity (a.u.).

In the case of “CTACTGACACGTAGGTGCCACCATGGCATGCCACGTCAGCCGGAGTCACCTAGTGCAG”, the binding signal was 61500 fluorescence intensity (a.u.). For “GGGATAGCAGGACACGTGTGTATAGCTGCTGCGCCTGCCTCGGAGTCACCTAGTGCAG” the value was 9260 fluorescence intensity (a.u.). Under “TAAAATTTAAATTTTGGCTAATAAGTATAAGCATAACTGTCGGAGTCACCTAGTGCAG” stands 34300 fluorescence intensity (a.u.); under “CGCGGCGGCGGCGGCGCGAAGGCACGTGGCACGGCGCCGCCGGAGTCACCTAGTGCAG”, 3420 fluorescence intensity (a.u.); under “AATCGTGTCCATGGTCTCCACCTCACGGGAGATTCTCCGCCGGAGTCACCTAGTGCAG”, 3830 fluorescence intensity (a.u.). Under “TTACAGGTGTTGTCATTTTATGTGACCGGTCAGACCGGGCCGGAGTCACCTAGTGCAG” stands 4510 fluorescence intensity (a.u.); under “CCGTCTCCACGCACTCGAACGTCACCGACGACCCCGGCAGCGGAGTCACCTAGTGCAG”, 5490 fluorescence intensity (a.u.); under “GCCGAGAAGGCATCAACGGCACTGGCGAGGCCCTCTCAGCCGGAGTCACCTAGTGCAG”, 39600 fluorescence intensity (a.u.).

Turning to “CGTTGGGCTCAAGGGGAGGGATATCTATCTAACAGTAACACGGAGTCACCTAGTGCAG”, the binding signal was 4110 fluorescence intensity (a.u.). Under “CGGGCGACGCCGGTGCTGGCGCCAGCGTGGGGCCGCGACGCGGAGTCACCTAGTGCAG” stands 4780 fluorescence intensity (a.u.); under “TGCCAATGGTGTGTGCAATTGCAACATGCGTTTGGTTGTGCGGAGTCACCTAGTGCAG”, 4100 fluorescence intensity (a.u.); under “TACAGATCGATGCGACACTCTGACACGTTACGCTCTCTCTCGGAGTCACCTAGTGCAG”, 6440 fluorescence intensity (a.u.). For “GTGCTGGCCAAATGGGCCGGGCCAAGGCCTCGGTAACCACCGGAGTCACCTAGTGCAG” the value was 42300 fluorescence intensity (a.u.). In the case of “TAGATTGCTTTTCAGTGAAACTACGTGCACATATGCATGCCGGAGTCACCTAGTGCAG”, the binding signal was 3250 fluorescence intensity (a.u.). Turning to “TCCCGAAACCCGACACGCGGCACCGATCGATCGATCGATCCGGAGTCACCTAGTGCAG”, the binding signal is 3240 fluorescence intensity (a.u.). As to “TCACATCCACGTATATTCCCTTCCCCTTCTCCAACCTTTCCGGAGTCACCTAGTGCAG”, the binding signal is 9390 fluorescence intensity (a.u.). For the sequence “ATGTCAGGATGCCACGTCACACCCTTTCTTTCCCCTCCTCCGGAGTCACCTAGTGCAG”, the binding signal was 45200 fluorescence intensity (a.u.). For “GCTTTGCATAGGCACTTTCAAAACTAGATATTAGTAACGCCGGAGTCACCTAGTGCAG” the value was 51000 fluorescence intensity (a.u.); for “TTTCCCTGATAATAATAACCGACACGCGTAAGCTCTTGAACGGAGTCACCTAGTGCAG”, 3360 fluorescence intensity (a.u.); for “GTCCCTCCGCCGGCATCAGCTCAACGCCGCCGTCCTCCTCCGGAGTCACCTAGTGCAG”, 3370 fluorescence intensity (a.u.). As for “AGAGAGCAGTGGAGTGCTGTCAGCCGTTGGATGGCCATCCCGGAGTCACCTAGTGCAG”, the binding signal was 3400 fluorescence intensity (a.u.). Regarding “ATCTGTCTTTGTTTGAAATCAGATTGGTTCAAAACAAGCGCGGAGTCACCTAGTGCAG”, the binding signal was 21900 fluorescence intensity (a.u.).

For the sequence “TTCCATTTCTTCCCCTCGCCAAGGCGAGGCCGCGAGAGGGCGGAGTCACCTAGTGCAG”, the binding signal was 9040 fluorescence intensity (a.u.). Under “CCTCCACCCTCACCGGCGCCACGCCGACGCCTCCGCCCTCCGGAGTCACCTAGTGCAG” stands 5600 fluorescence intensity (a.u.); under “GGTTTTAACCCCGATTTCGTTCGACGTGGCGGCTGAGTCACGGAGTCACCTAGTGCAG”, 10800 fluorescence intensity (a.u.). For “TGACAGGTTGATGTGATGGAAAAGGACTGAAGGTTGGATCCGGAGTCACCTAGTGCAG” the value was 42400 fluorescence intensity (a.u.); for “TATGTTCATTTCCTTATTTGCCTCTCGTCATGTCTCTTGACGGAGTCACCTAGTGCAG”, 3420 fluorescence intensity (a.u.); for “TTATTATGAAAATATATTTAATTATTGATTTGATGAAACTCGGAGTCACCTAGTGCAG”, 21300 fluorescence intensity (a.u.). Consider “CAATGCTAGCCGCGCAATCTGCGCGGGCCACCATGCTATTCGGAGTCACCTAGTGCAG”, for which the binding signal was 3430 fluorescence intensity (a.u.). For “GATCTCCTTTACACGTGATGTTGACGTGGCGTTTAGGTGGCGGAGTCACCTAGTGCAG” the value was 26500 fluorescence intensity (a.u.); for “TCAGATAGCCACCATGACATGTATCAGTACATGCAGTGATCGGAGTCACCTAGTGCAG”, 4480 fluorescence intensity (a.u.). As to “GCTAGGTTCAACGTCATGCCTCATGTTGTCTATTGCTGTTCGGAGTCACCTAGTGCAG”, the binding signal was 4070 fluorescence intensity (a.u.). Under “CGCACTCAGCTTGTTCCTCTAACTGTACACAGTGGTACTTCGGAGTCACCTAGTGCAG” stands 26500 fluorescence intensity (a.u.); under “GGTCTGGCGATGGAGCCTCCCGCCGGAGACGCCGCGCCGTCGGAGTCACCTAGTGCAG”, 3540 fluorescence intensity (a.u.).

For “CACACGCCAACCCGGCCCCACACGTCAGCCACTCCCACTGCGGAGTCACCTAGTGCAG”, the binding signal was 7300 fluorescence intensity (a.u.).
